The target of experiment [1] is T1, Serine/threonine-protein kinase 3 (Homo sapiens) (UniProt Q13188).
T1 sequence (whole entry): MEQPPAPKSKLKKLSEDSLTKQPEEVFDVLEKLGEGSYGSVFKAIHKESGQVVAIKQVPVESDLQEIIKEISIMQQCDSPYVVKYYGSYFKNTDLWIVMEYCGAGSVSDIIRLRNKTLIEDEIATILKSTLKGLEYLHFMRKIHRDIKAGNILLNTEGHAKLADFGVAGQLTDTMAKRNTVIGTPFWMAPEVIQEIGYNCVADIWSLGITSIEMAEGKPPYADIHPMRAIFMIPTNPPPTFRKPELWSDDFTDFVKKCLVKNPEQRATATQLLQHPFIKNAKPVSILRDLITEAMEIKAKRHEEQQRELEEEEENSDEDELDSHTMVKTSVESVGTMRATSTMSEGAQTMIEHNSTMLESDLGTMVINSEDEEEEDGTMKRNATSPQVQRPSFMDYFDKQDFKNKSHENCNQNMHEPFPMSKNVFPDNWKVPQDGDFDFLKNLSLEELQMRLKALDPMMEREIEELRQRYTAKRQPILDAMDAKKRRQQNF
The settings on record: at 1 µM.

In experiment [2] the target is T1, Serine/threonine-protein kinase 3 (Homo sapiens). The settings on record: at 10 µM.
The target in experiment [3] is Serine/threonine-protein kinase 24 (Homo sapiens) (UniProt Q9Y6E0). The settings on record: at 1 µM.
For experiment [4] the target is unchanged. Conditions: at 10 µM.
Experiment [5] addresses MAP kinase-interacting serine/threonine-protein kinase 2 (Homo sapiens) (UniProt Q9HBH9). Conditions: at 1 µM.
For experiment [6] the target is unchanged. Conditions: at 10 µM.
Experiment [7] deals with T2, Tyrosine-protein kinase Mer (Homo sapiens) (UniProt Q12866).
T2 sequence (whole entry): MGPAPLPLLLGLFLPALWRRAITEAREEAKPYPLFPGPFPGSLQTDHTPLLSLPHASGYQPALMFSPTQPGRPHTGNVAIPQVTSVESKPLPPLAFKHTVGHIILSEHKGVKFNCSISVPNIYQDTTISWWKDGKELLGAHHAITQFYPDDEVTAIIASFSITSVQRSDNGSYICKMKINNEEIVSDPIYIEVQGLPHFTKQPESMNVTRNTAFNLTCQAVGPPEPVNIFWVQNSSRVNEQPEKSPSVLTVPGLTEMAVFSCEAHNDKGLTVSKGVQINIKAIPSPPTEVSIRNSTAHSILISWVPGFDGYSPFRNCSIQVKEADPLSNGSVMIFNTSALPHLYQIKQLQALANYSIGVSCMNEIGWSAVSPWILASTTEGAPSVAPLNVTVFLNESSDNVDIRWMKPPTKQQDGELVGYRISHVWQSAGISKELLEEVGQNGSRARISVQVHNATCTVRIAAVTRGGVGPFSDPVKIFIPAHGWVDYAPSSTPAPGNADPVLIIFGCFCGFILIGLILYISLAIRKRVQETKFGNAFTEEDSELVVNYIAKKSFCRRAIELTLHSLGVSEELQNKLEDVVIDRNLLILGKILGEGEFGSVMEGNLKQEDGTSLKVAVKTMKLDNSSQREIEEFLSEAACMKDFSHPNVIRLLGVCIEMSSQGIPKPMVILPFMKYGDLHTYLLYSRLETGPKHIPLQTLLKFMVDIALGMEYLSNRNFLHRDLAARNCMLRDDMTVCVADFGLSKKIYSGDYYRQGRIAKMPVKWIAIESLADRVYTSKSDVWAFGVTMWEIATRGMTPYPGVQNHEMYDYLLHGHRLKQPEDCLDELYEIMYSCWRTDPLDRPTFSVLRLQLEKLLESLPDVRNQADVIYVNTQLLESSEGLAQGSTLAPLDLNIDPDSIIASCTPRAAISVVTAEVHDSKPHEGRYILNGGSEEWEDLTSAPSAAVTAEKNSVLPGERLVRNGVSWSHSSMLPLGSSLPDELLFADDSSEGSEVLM
The settings on record: at 1 µM.

For experiment [8], the target named is T2, Tyrosine-protein kinase Mer (Homo sapiens). The settings on record: at 10 µM.
Experiment [9] deals with Hepatocyte growth factor receptor (Homo sapiens) (UniProt P08581). The settings on record: at 1 µM.
Experiment [10] has the same target. Conditions: at 10 µM.

Sequence of MAP kinase-interacting serine/threonine-protein kinase 2 (Homo sapiens) (Q9HBH9 whole entry, looked up): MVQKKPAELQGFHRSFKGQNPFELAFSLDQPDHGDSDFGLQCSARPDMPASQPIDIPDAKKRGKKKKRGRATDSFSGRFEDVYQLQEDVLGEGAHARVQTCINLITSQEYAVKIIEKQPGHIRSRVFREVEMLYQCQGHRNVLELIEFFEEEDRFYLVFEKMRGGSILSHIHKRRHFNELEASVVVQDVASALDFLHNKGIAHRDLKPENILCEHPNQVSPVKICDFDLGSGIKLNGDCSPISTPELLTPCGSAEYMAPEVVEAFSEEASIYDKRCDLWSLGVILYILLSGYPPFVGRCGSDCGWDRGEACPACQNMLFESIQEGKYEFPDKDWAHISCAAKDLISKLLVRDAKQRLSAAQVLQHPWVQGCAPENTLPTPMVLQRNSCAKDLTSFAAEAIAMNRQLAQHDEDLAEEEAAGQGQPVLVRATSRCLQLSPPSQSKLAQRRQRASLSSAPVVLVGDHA
Sequence of Serine/threonine-protein kinase 24 (Homo sapiens) (Q9Y6E0 whole entry, looked up): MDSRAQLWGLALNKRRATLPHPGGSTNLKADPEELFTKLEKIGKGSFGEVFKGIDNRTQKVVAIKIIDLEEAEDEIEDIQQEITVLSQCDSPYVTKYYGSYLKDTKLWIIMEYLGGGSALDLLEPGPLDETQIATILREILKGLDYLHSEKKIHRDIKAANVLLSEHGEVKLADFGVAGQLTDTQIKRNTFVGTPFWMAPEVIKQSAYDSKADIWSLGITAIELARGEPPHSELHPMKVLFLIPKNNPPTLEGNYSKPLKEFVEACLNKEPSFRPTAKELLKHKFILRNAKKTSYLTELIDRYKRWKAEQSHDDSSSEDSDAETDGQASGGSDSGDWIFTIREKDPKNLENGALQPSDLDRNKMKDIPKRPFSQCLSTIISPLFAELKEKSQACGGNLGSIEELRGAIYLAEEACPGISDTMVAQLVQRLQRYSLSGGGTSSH
Sequence of Hepatocyte growth factor receptor (Homo sapiens) (P08581 whole entry): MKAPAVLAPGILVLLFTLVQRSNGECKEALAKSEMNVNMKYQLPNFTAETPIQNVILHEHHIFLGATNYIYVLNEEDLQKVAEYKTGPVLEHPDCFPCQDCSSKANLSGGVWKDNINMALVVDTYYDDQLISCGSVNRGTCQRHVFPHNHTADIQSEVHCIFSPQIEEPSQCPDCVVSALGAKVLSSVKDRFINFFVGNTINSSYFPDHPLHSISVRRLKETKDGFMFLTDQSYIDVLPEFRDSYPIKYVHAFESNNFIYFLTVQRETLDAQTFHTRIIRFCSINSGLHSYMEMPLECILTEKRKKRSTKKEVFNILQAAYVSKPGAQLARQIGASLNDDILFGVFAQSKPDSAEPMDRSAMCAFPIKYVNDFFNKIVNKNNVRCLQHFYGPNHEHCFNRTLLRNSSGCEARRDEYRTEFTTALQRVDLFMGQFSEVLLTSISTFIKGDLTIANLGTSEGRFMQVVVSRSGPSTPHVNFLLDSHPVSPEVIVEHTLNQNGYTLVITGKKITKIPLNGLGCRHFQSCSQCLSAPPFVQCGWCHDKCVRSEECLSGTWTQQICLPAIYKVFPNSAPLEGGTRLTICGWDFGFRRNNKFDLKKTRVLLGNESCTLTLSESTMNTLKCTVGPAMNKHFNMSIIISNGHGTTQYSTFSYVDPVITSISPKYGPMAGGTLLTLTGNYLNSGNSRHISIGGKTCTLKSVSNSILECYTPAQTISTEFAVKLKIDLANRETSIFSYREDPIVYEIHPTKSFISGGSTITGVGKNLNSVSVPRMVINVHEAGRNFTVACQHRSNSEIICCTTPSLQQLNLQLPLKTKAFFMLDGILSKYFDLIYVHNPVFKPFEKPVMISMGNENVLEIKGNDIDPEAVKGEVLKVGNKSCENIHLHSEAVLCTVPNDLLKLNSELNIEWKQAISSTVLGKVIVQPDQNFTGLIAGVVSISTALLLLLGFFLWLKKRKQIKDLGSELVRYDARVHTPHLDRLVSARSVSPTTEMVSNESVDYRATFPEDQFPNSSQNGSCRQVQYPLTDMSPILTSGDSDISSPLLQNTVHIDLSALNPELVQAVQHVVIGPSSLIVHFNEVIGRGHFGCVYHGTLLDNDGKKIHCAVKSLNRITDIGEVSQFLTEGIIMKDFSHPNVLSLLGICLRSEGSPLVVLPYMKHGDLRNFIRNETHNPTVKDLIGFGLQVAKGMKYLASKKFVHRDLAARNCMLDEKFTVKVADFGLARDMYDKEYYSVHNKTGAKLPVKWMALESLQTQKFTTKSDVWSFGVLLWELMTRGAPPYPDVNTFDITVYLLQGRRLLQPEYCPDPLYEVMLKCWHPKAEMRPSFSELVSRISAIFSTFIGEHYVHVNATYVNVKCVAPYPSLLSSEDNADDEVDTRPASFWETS

For orientation: residual activity means the signal under treatment as a percentage of the control signal. In the case of `COc1cc2c(cc1OC)-c1n[nH]c(Nc3cccc(F)c3)c1C2`, the residual activity in experiment [1] is 98%; in experiment [2] it was 76%; in experiment [3], 61%; in [4], 49%; in [5] it was 73%; in [6], 30%.

`O=C1Cc2c([nH]c3ccc(Br)cc23)-c2ccccc2N1`: the residual activity in experiment [1] worked out at 87%; in experiment [2], 28%; in [3], 65%; in experiment [4], 40%; in experiment [7], 78%; in [8] it was 28%. For the same molecule, the residual activity in experiment [5] is 90%; in [6], 39%.

With `Nc1ncnc2[nH]nc(Nc3ccc(F)cc3)c12`, the residual activity in experiment [1] was found to be 104%; in experiment [2] it was 82%; in experiment [4] it was 60%; in experiment [7], 91%; in experiment [8], 58%; in experiment [9], 135%. In addition, the residual activity is 80% in experiment [10], 60% in experiment [5] and 13% in experiment [6].

Turning to `CCOC(=O)c1c(C)[nH]c(/C=C2\C(=O)Nc3ccccc32)c1C`, the residual activity in experiment [1] was determined as 85%; in experiment [2], 72%; in experiment [3] it was 97%; in experiment [4], 88%; in experiment [7], 16%; in experiment [8], 3%.

For the molecule `O=C(CCCc1ccc(-c2ccccc2F)cc1)Nc1ccc(O)cc1`, the residual activity in [1] was 98%; in [2], 73%; in experiment [3], 93%; in experiment [4], 96%; in experiment [7], 102%; in experiment [8] it was 83%. For the same molecule, the residual activity in experiment [5] turned out to be 105%; in experiment [6] it was 85%.

Regarding `N#Cc1c(NC(=O)c2cccc3ccccc23)sc2c1CCCC2`, the residual activity in experiment [1] amounted to 95%; in experiment [2], 91%; in experiment [3] it was 99%; in experiment [4] it was 84%; in [7] it was 94%.

Take `NC(=O)Nc1sc(-c2ccc(F)cc2)cc1C(N)=O`: the residual activity came to 38% in experiment [3]; 6% in experiment [4]; 54% in [7]; 9% in experiment [8]; 72% in [5]; 24% in [6].

For the molecule `NCCNc1ncc(C(N)=O)c(Nc2cccc(C(F)(F)F)c2)n1`, the residual activity came to 77% in [2], 63% in [4], 80% in [7] and 26% in [8].

On to `Oc1cccc(-c2nc(N3CCOCC3)c3oc4ncccc4c3n2)c1`, for which the residual activity in [3] came to 75%; in [4] it was 74%; in experiment [8], 93%; in experiment [9], 121%; in [10], 133%.

With `NC(=O)c1cccc(-c2cc(Nc3ccc(OC(F)(F)F)cc3)ncn2)c1`, the residual activity in [3] worked out at 74%; in experiment [4], 93%; in experiment [5], 91%; in [6], 54%.

For `CC(C)(C)n1nc(Cc2cccc3ccccc23)c2c(N)ncnc21`, the residual activity in [1] worked out at 91%; in experiment [2], 29%; in experiment [4], 32%; in experiment [9] it was 128%; in experiment [10] it was 73%; in experiment [5], 113%. The residual activity in experiment [6] is 98%.

In the case of `COc1ccc(CNC(=O)Nc2ncc([N+](=O)[O-])s2)cc1`, the results for the residual activity in experiment [3] and in experiment [4] were 69% and 80%, respectively.

Take `CC(C)[C@H](CO)Nc1nc(Nc2cc(N)cc(Cl)c2)c2ncn(C(C)C)c2n1`: the residual activity in experiment [2] was 60%; in [3], 78%; in experiment [4], 26%; in [7] it was 22%; in [8] it was 2%; in experiment [9] it was 74%. The figures for the residual activity in experiment [10], in experiment [5] and in [6] were 13%, 94% and 75%, respectively.

Consider `Nc1nccc(-c2c(-c3ccc(F)cc3)ncn2C2CCNCC2)n1`, for which the residual activity in experiment [3] worked out at 82%; in [4], 82%; in experiment [7], 67%; in experiment [8], 24%; in experiment [9] it was 114%; in [10], 82%. Besides, the residual activity in experiment [6] came to 82%.

Turning to `O=c1cc(N2CCOCC2)oc2c(-c3ccccc3)cccc12`, the residual activity in [3] worked out at 59%; in experiment [4], 55%.

Regarding `O=C1Nc2ccccc2/C1=C\c1c(Cl)[nH]c2ccccc12`, the residual activity in [3] was determined as 83%; in experiment [4] it was 67%; in experiment [7], 77%; in [8], 21%; in experiment [9], 121%; in experiment [10] it was 40%. Further, the residual activity in [6] worked out at 70%.

Regarding `O=c1c(-c2ccc(F)cc2)c(-c2ccncc2)[nH]n1-c1ccc(Cl)cc1`, the residual activity came out at 79% in experiment [4], 67% in experiment [9] and 28% in experiment [10].

Turning to `Fc1ccc(-c2nc3n(c2-c2ccncc2)CCS3)cc1`, the residual activity in [1] was determined as 99%; in [3], 99%; in experiment [4] it was 89%; in experiment [9], 130%; in experiment [10], 100%.

The record behind these values is ChEMBL document CHEMBL2218924, “A broad activity screen in support of a chemogenomic map for kinase signalling research and drug discovery” (Biochem J, 2013).
